Screens: PubChem BioAssay, National Center for Advancing Translational Sciences (NCATS)
The list is not random: actives were taken first. Their share in the collection is about 6.6%.
PTAP TSG101 blk = qHTS Assay for Iinhibitors of HIV-1 Budding by Blocking the Interaction of PTAP/TSG101; Tumor susceptibility gene 101 protein (Homo sapiens), Q99816; Fluorescence polarization, FITC-PTAP peptide / Tsg101 binding; Potency, µM (highest dose often 115 µM), for the others: top-dose activity change, negative = inhibition, actives largely listed as inhibitors; 340,000 tested, under 10 active; AID 493005, 2010; active = well fitted inhibition curve with a large enough effect in the main read-out, with a control signal flat, not every such curve was filed as active; inconclusive = small, poorly fitted or top-dose-only effect, or effect the other way, or a change in a side signal; inactive = no such curve, though single readings can be large or run the other way; note: % of control where 0% means no effect
Target sequence (Q99816 whole entry, looked up): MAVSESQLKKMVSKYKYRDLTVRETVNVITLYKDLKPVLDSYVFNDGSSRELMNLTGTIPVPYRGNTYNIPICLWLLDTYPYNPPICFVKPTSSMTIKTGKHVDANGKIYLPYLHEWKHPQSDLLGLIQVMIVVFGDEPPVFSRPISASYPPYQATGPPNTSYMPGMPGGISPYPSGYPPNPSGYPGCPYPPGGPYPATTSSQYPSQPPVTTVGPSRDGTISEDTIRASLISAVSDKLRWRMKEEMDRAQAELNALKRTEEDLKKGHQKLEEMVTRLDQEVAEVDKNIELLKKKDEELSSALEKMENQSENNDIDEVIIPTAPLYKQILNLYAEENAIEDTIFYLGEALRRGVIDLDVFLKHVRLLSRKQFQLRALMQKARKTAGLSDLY
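Fluorescence polarization binding of Tsg101 binding domain (10 uM final) to FITC-labeled PTAP peptide (50 nM final) in HEPES pH 7.5 buffer with NaCl, Tween 20, EDTA, TCEP. Compounds added before peptide; binding 20 min at RT.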
KB-3-1 tox = qHTS assay for MDR1-selective chemotherapeutics: Primary screen using the parental adenocarcinoma cell KB-3-1; KB-3-1 viability, CellTiter-Glo ATP luminescence, 72 h; Potency, µM (doses to about 46.1 µM), usual class: cytotoxic; hit rate 1.4% among 400,000; note: % is set by controls: 0 for no effect and ±100 for the full control effect; nearly all actives have a fitted effect of over 60% in size
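Viability of parental KB-3-1 cells, measured by CellTiter-Glo luminescence, followed a 72 h incubation at 37 °C with pinned compounds in phenol-red-free DMEM containing 10% FBS.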
RGS4 inh = Inhibitors of Regulator of G Protein Signaling (RGS) 4: qHTS | Regulator of G-protein signaling 4 (Homo sapiens), P49798 | Transcreener GDP fluorescence polarization, RGS4-accelerated GTP hydrolysis | Potency, µM (doses to about 114 µM), without a hit: top-dose activity change, negative = inhibition, actives largely listed as inhibitors | hit rate 0.039% among 390,000; note: % is set by controls: 0 for no effect and ±100 for the full control effect; nearly all actives have a fitted effect of over 75% in size
Target sequence (P49798 whole entry, looked up): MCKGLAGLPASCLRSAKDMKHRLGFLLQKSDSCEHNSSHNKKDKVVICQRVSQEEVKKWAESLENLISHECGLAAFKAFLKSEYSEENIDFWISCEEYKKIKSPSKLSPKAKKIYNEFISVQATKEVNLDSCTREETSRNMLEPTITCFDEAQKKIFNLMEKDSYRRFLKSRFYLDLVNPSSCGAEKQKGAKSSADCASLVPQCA
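MLSMR compounds (23 nl, pin-transferred) preincubated 10 min at room temperature with a 500nM (2x) first reagent, then RGS4 at 900nM (2x) plus Transcreener GDP mix added; fluorescence polarization (620/688 nm) read before and after 90 min at 30 °C.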
KB-V1 MDR tox = qHTS assay for MDR1-selective chemotherapeutics: Primary screen using the drug-selected MDR subline cells KB-V1; KB-V1 MDR cells viability, CellTiter-Glo, 72 h; Potency, µM (highest dose often 46.1 µM), usual class: cytotoxic; hit rate 3.4% among 400,000; AID 1347076, 2019; note: % is set by controls: 0 for no effect and ±100 for the full control effect; nearly all actives have a fitted effect of over 60% in size
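Potencies derive from concentration-effect curves fitted to normalized luminescence (CellTiter-Glo) of KB-V1 cells treated for 72 h at 37 degrees C in phenol-red-free DMEM containing 10% FBS.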
MCF10A rerep = A quantitative high throughput screen for small molecules that induce DNA re-replication in MCF 10a normal breast cells; MCF 10A DNA re-replication, Hoechst nuclear intensity, 48 h; Potency, µM (top dose mostly 46.1 µM), inactives show top-dose activity, positive = re-replication, usual class: activators; hit rate 2.9% among 350,000; note: % of control where 0% means no effect; nearly all actives have a fitted effect of over 50% in size
SW480 rereplic = A quantitative high throughput screen for small molecules that induce DNA re-replication in SW480 colon adenocarcinoma cells. SW480 DNA re-replication, Hoechst DNA content imaging, 48 h. Potency, µM (top dose mostly 46.1 µM), for the others: top-dose re-replication activation, hits mostly activators. hit rate 1.8% among 340,000. AID 624297, 2012; note: % of control where 0% means no effect; nearly all actives have a fitted effect of over 55% in size
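Treated cells incubate 48 hr (37 C, 5% CO2), are stained 40 min with Hoechst, and nuclear fluorescence is enumerated; a rise in nuclei with high DNA signal marks re-replication.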
Starred values were filed as active, the others as inactive; i = inactive; ? = inconclusive; nt = no result given; ! = a repeat was not active. Unless noted, calls come from the whole dose curve; as a rule, active = well fitted curve in the direction sought with a large enough effect; inconclusive = small, poorly fitted or top-dose-only effect, or another doubt; inactive = no such curve, though single readings can be large; an effect the other way counts as inactive or inconclusive. Potency is the fitted concentration of half-maximal effect.

SMILES	PTAP TSG101 blk	KB-3-1 tox	RGS4 inh	KB-V1 MDR tox	MCF10A rerep	SW480 rereplic
Cc1ccc(CNC(=O)c2c(-c3ccc(Br)cc3)noc2C)o1	nt	i	-1%	i	nt	nt
O=C(N/N=C/c1ccccc1[N+](=O)[O-])c1ccc(COc2ccccc2-c2ccccc2)cc1	-7%	?	-8%	2.1µM*	-7%	-4%
CC1CCc2c(c3ccccc3n2C(=O)CCl)C1 (centres undefined)	-2%	?	2%	?	18µM*	6%
COc1cc(/C=C2\SC(=Nc3cccnc3)NC2=O)cc(OC)c1OC	14%	i	-14%	i	3.7µM*	2%
CC(C)c1ccc(Cc2cn3cc(-c4cc5ccccc5oc4=O)nc3s2)cc1	nt	0.58µM*	7%	?	nt	nt
COc1ccccc1NC(=O)Cn1c(=O)n(Cc2ccco2)c(=O)c2oc3ccccc3c21	nt	i	11%	i	nt	nt
O=C(CN1CCOCC1)Nc1ccc(Br)cn1	0%	i	18%	i	?	21µM*
CC(C)N1CCc2c(sc(NC(=O)c3ccc(C(=O)c4ccccc4)cc3)c2C(N)=O)C1	3%	i	-7%	i	16µM*	?
CC(=O)N1c2ccc(S(=O)(=O)N3CCCC(C(=O)N4CCCC(C)C4)C3)cc2CC1C (centres undefined)	-7%	i	32%	i	12%	-20%
O=C(Nc1ccc(Br)cc1)C1CCCN1S(=O)(=O)c1ccc(F)cc1 (centres undefined)	nt	nt	-9%	nt	nt	nt
COc1cccc(CNC(=O)C2CCCN(c3nn4cc(-c5ccc(C)cc5)nc4s3)C2)c1 (centres undefined)	nt	i	-33%	i	nt	nt
N=C1/C(=C\c2coc3ccccc3c2=O)C(=O)N=C2SC(c3ccncc3)=NN12	?	i	?	i	26%	3%
CC(=O)N1CCc2cc(Br)cc(S(=O)(=O)NCCc3cccc(C)c3)c21	nt	nt	-4%	nt	nt	nt
CCN(CCCNC(=O)c1cn(CC)c2ccc(S(=O)(=O)N(C)C)cc2c1=O)c1cccc(C)c1	-5%	?	-32%	16µM*	17%	3%
COc1ccc(/C=C2/CCC(CN3CCOCC3)C2=O)cc1 (centres undefined)	-4%	?	?	?	?	15µM*
COc1cccc(-n2c(=O)c3c(C)c(C)sc3n(CC(=O)Nc3ccccc3OC)c2=O)c1	nt	i	1%	i	nt	nt
COc1ccccc1N1CCN(C(=O)Cn2c(=O)nc(-c3ccccc3)c3ccccc32)CC1	nt	nt	15%	nt	nt	nt
CCC(C)(C)C1CCc2c(sc(NC(=O)c3ccccc3C(=O)O)c2C#N)C1 (centres undefined)	-4%	i	-42%	?	18µM*	15%
CCCCS(=O)CC(O)COCC (centres undefined)	-3%	i	-18%	i	-2%	7%
CC(C)Cc1ccc(C(C)C(=O)Nc2ncccn2)cc1 (centres undefined)	-1%	i	-16%	i	17%	3%
CC(C)[C@H](CO)Nc1nc(NCc2ccc(S(N)(=O)=O)cc2)c2ncn(C(C)C)c2n1	-4%	?	-4%	i	27%	18µM*
O=c1cc(-c2ccccc2)[nH]n1-c1ccc([N+](=O)[O-])cc1	0%	?	-31%	?	15µM*	23%
Cc1ccc(NS(=O)(=O)c2ccc(C(=O)NC3CCN(Cc4ccccc4)CC3)cc2)cc1	-5%	nt	3%	nt	8%	18µM*
Nc1nc(N)c(-c2cccc(C(F)(F)F)c2)c(Cc2cccc(C(F)(F)F)c2)n1	-5%	7.3µM*	5%	?	?	?
COc1cccc(CNC(=O)COC(=O)c2ccc(S(C)(=O)=O)c([N+](=O)[O-])c2)c1	nt	i	0%	i	nt	nt
SMILES	PTAP TSG101 blk	KB-3-1 tox	RGS4 inh	KB-V1 MDR tox	MCF10A rerep	SW480 rereplic
Cc1ccccc1N=Cc1cc2c(cc1O)OC(N)=C(C#N)C2c1ccccc1 (centres undefined)	?	i	-40%	?	18µM*	?
Cc1cc(N)c(C)c([N+](=O)[O-])c1C	-7%	i	-18%	i	-1%	5%
CCOc1cc(-c2cn(S(=O)(=O)c3cccc4nsnc34)nc2N)cc(OCC)c1OCC	-7%	i	4%	i	-3%	-3%
O=C(CSc1nnc(Cc2cccs2)n1Cc1ccco1)Nc1cccc(Cl)c1	1%	i	?	?	6.5µM*	-2%
Cc1ccc(NC(=O)CNc2ccc(Cl)c(Cl)c2)cc1S(=O)(=O)N(C)C	0%	?	-25%	21µM*	13%	nt
Cc1ccccc1-c1nc(SCC(=O)NCC2CCCO2)c2c(=O)n(C)c(=O)n(C)c2n1 (centres undefined)	nt	i	27%	i	nt	nt
c1ccc(-c2nc(NCCCn3ccnc3)c3oc4ccccc4c3n2)cc1	-2%	?	-3%	5.8µM*	?	?
CN1CCN(Cc2nc3ccccc3c(=O)n2Cc2nc(-c3ccc4ccccc4c3)cs2)CC1	-2%	?	-8%	21µM*!	?	12µM*
COc1ccc(-c2cc(C(=O)N(C)Cc3ccccc3F)c3ccccc3n2)cc1OC	-2%	i	-9%	16µM*	?	3%
COc1cc(/C=C/c2nc(C#N)c(N3CCN(C)CC3)o2)cc(OC)c1OC	nt	nt	20%	nt	nt	nt
COc1ccccc1S(=O)(=O)Cc1ccc(C(=O)NCc2ccc(Cl)cc2)o1	nt	i	-5%	i	nt	nt
CC1=C(c2ccc(F)cc2)S(=O)(=O)N=C1N1CCC(C(=O)NCCc2cccc(C)c2)CC1	nt	i	-3%	i	nt	nt
Cc1ccc(C(C2=C(O)CC(C)(C)CC2=O)C2C(=O)CC(C)(C)CC2=O)s1 (centres undefined)	-6%	i	?	i	23µM*	?
